Test results as given in PubChem BioAssay AID504803 (The Scripps Research Institute Molecular Screening Center, 2011).
Screen size: about 340,000 compounds; about 1,700 (0.5%) were called active. Rule as the data show it: active = inhibition above about 36%; inactive = the rest. The list comes from a sample in which actives are over-represented; it also holds similar structures and randomly drawn compounds.

Biological target: Serine protease HTRA1 (Homo sapiens) (UniProt Q92743)
Assay: HTRA1 serine protease inhibitors, primary screen, biochemical, fluorescence polarization, HTS (AID 504803);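 also: 0% = enzyme with DMSO and 100% = wells lacking enzyme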
Details: recombinant HTRA1, FP-rhodamine activity-based probe, at 5.96 µM, stronger effect = higher value

Chain of Serine protease HTRA1 (Homo sapiens) (Q92743 whole entry, looked up): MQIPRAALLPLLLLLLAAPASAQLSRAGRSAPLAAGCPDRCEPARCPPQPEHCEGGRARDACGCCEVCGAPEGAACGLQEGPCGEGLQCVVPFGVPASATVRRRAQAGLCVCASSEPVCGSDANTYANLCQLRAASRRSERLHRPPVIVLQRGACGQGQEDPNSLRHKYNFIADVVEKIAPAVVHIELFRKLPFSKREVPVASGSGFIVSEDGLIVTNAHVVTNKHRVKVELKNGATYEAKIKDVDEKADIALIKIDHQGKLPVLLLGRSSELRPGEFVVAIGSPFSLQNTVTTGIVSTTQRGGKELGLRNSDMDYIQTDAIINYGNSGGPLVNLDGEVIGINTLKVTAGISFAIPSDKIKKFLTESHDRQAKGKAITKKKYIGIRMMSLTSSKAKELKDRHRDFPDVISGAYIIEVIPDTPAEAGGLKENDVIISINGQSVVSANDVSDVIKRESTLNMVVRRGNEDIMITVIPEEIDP

Row | SMILES | inhibition
1 | Oc1ccc(CNc2ccccc2O)cc1 | 52.1% (active)
2 | COCCNC(=O)/C(C#N)=C/c1cccc(OCc2ccccc2)c1 | -21.2% (inactive)
3 | O=C(CSC1=Nc2ccccc2C2=NC(c3ccccc3)C(=O)N12)NCC1CCCO1 (stereo not given) | 5.98% (inactive)
4 | Cc1cc(=O)oc2cc(OCC(=O)N3CCN(c4ccc(F)cc4)CC3)c(Cl)cc12 | 4.27% (inactive)
5 | Cc1ccc(-c2ccc(CN3C(C)C(=O)N(Cc4cn(CCC5OCCCO5)nn4)CCS3(=O)=O)cc2)cc1 (stereo not given) | -6.77% (inactive)
6 | C[C@H](CO)N1C[C@H](C)[C@H](CN(C)C(=O)Nc2ccc3c(c2)OCO3)Oc2ncc(Br)cc2C1=O | -0.29% (inactive)
7 | Cc1ccc(NC(=O)c2ccco2)cc1 | 1.31% (inactive)
8 | CCOC(=O)CC(NC(=O)C1c2ccccc2Oc2ccccc21)c1ccc(C)cc1 (stereo not given) | -3.25% (inactive)
9 | CC(OC(=O)c1cccnc1Cl)C(=O)NC1CCCCC1 (stereo not given) | 2.76% (inactive)
10 | O=NN(CCCl)C(=O)NCCc1cccc[n+]1[O-] | 1.62% (inactive)
11 | Cc1noc(C)c1NC(=O)N(C)C[C@@H]1Oc2cc(Br)ccc2S(=O)(=O)N([C@@H](C)CO)C[C@H]1C | 0.21% (inactive)
12 | COc1ccc(C=C2CCC3C(CCCC34OCCO4)C2=O)cc1 (stereo not given) | -8.69% (inactive)
13 | S=C(NCc1ccco1)NCc1ccccc1Cl | -12.8% (inactive)
14 | CCOc1ccc(/C=N/NC(=O)CSc2ccccn2)cc1O | 9.01% (inactive)
15 | C#Cc1cc(N2CCN(C(=O)c3ccoc3)CC2)n2nc(-c3cccc(Cl)c3)cc2n1 | -68.2% (inactive)
16 | C[C@H]1CN([C@@H](C)CO)C(=O)CCCn2cc(nn2)CO[C@@H]1CN(C)S(=O)(=O)c1ccc(-n2cccn2)cc1 | -3.1% (inactive)
17 | COCCn1c(SCC(=O)Nc2ccc(F)cc2F)nc2c(c1=O)SCC2 | -1.19% (inactive)
18 | O=C(Nc1cc(S(=O)(=O)N2CCOCC2)ccc1Cl)c1cc(=O)c2ccccc2o1 | -4.07% (inactive)
19 | CC1(C)CC(=O)C=C(c2ccccc2CO)C1=O | -3.27% (inactive)
20 | COc1cc2c(cc1OC)C(c1ccccc1Br)NC(=O)C2 (stereo not given) | -6.31% (inactive)
21 | Cc1[nH]c2ccccc2c1C(=O)C(=O)NCc1nnnn1-c1cccc(F)c1 | 7.28% (inactive)
22 | O=C(CSc1ccc(Cl)cc1)NC1CC1 | 1.09% (inactive)
23 | C[C@H]1CN([C@@H](C)CO)C(=O)CCCn2cc(nn2)CO[C@@H]1CN(C)C(=O)Nc1ccccc1 | 2.55% (inactive)

Row | SMILES | inhibition
24 | COc1ccc(S(=O)(=O)N(C)C[C@H]2OCc3cnnn3CCCC(=O)N([C@H](C)CO)C[C@H]2C)cc1 | 0.5% (inactive)
25 | CCCCN1CC(C)(C)[C@H](CC(=O)Nc2ccc(Br)cc2)C1=O | -7.94% (inactive)
26 | COc1ccc(NCCc2ccccn2)cc1 | 3.17% (inactive)
27 | O=[N+]([O-])c1cc(Cl)cc(/C=N/NC(=S)Nc2cc(S(=O)(=O)N3CCOCC3)ccc2Cl)c1O | 45.7% (active)
28 | CCc1ccc2c(c1)C1(NN=C(c3ccccc3)S1)C(=O)N2 (stereo not given) | 60.5% (active)
29 | O=c1[nH]c(/C=C/c2cccc(Br)c2)nc2ccccc12 | -1.32% (inactive)
30 | COc1ccc(N2CCN(C3CC(=O)N(c4ccc5c(c4)OCCO5)C3=O)CC2)cc1 (stereo not given) | 4.17% (inactive)
31 | Oc1c(CN2CCN(c3ccc(F)cc3)CC2)cc(Cl)c2cccnc12 | 50.4% (active)
32 | COc1cnc(-c2ccccn2)nc1Oc1ccc(C(C)(C)C)cc1 | 56.8% (active)
33 | C[n+]1ccc(/C=C/c2c[nH]c3ccccc23)cc1 | 2.74% (inactive)
34 | CSc1ncnc2c1ncn2CCCNCc1ccco1 | 8.47% (inactive)
35 | COCC1CCCCN1C(=O)c1cc(COc2ccc(C)c(C)c2)on1 (stereo not given) | -4.09% (inactive)
36 | CC(=N\NC(=O)c1cc(Br)ccc1O)/C(=N/O)C(=O)Nc1ccccc1 | 46.1% (active)
37 | CN1c2ccc(C=O)c3c(C=O)ccc(c23)N(C)C1(C)C | 53.2% (active)
38 | C[C@H]1CN([C@@H](C)CO)C(=O)CCCn2cc(nn2)CO[C@@H]1CN(C)S(=O)(=O)c1ccc(-c2ccccc2)cc1 | -3.19% (inactive)
39 | CCOC(=O)C1Nc2ccc(C(F)(F)F)cc2C2C=CCC12 (stereo not given) | 41.7% (active)
40 | Cc1c(CC(=O)N2CCN(C(=O)C3COc4ccccc4O3)CC2)c(=O)oc2c(O)c(O)ccc12 (stereo not given) | 51.5% (active)
41 | CC(C)CNC(=O)C(=O)Nc1ccc(N(C)C)cc1 | 7.37% (inactive)
42 | CCOC(=O)c1c(NC(=O)COC(=O)c2ccc(S(=O)(=O)C(F)F)cc2)sc(C(=O)N(C)C)c1C | -16.1% (inactive)
43 | Cc1ccc(S(=O)(=O)NCCC(=O)OCC(=O)N(C)c2ccccc2)cc1 | 5.9% (inactive)
44 | COc1c(O)cc2oc(-c3ccc(O)c(O)c3)cc(=O)c2c1O | 25.7% (inactive)
45 | N#Cc1ccc(OCC(=O)Nc2nc(-c3ccccn3)cs2)cc1 | 19.1% (inactive)
46 | CC(C)N=C1CCCC1C(=S)SSC(=S)C1CCCC1=NC(C)C (stereo not given) | 13.4% (inactive)

Row | SMILES | inhibition
47 | CC1CCN(C(=O)CSc2nnc(-c3ccco3)n2N)CC1 | 2.17% (inactive)
48 | COc1cc(O)c2c(=O)c3c(O)c(O)ccc3oc2c1OC | 53.9% (active)
49 | C[C@H]1Cn2cnc(C(=O)N[C@H](C)c3ccccc3)c2C(=O)N1 | 6.34% (inactive)
50 | COc1ccc(NC(=O)c2cc(=O)[nH]c3ccccc23)cc1S(=O)(=O)N1CCOCC1 | -7.81% (inactive)
51 | COc1ccc(-c2cc(C(=O)N/N=C/c3cccnc3)c3ccccc3n2)c(OC)c1 | -18% (inactive)
52 | Cc1c(CCC(=O)O)c(=O)oc2c(C)c(OCc3ccccc3Cl)ccc12 | -1.83% (inactive)
53 | Cc1ccc(Nc2nc(-c3ccc(O)cc3O)cs2)nc1 | 37.1% (active)
54 | CCN(CC)C(=O)C1=C(C)N(Cc2ccc(C(C)(C)C)cc2)C(=O)C(CC(=O)NCc2cccc3ccccc23)C1 (stereo not given) | -39.3% (inactive)
55 | O=C(O)c1ccc(N/N=C/c2cn(-c3ccccc3)nc2-c2cccs2)cc1 | -11.3% (inactive)
56 | COc1ccc(OC)c(-c2csc(NC(=O)C3=NNC(=O)CC3)n2)c1 | -2.91% (inactive)
57 | CCOc1cc(/C=N/NC(=O)c2ccncc2)cc(Br)c1O | 3.19% (inactive)
58 | Nc1ccc(C(=O)Nc2ccccc2N)cc1 | 6.6% (inactive)
59 | COc1ccc(NC(=O)COC(=O)C2COc3ccccc3O2)cc1 (stereo not given) | -2.75% (inactive)
60 | Cc1ccc(NS(=O)(=O)c2ccc(N/N=C/c3ccccc3OCC(=O)O)c([N+](=O)[O-])c2)c(C)c1 | 37.7% (active)
61 | C[C@@H]1CCCCO[C@H](CN(C)Cc2ccccc2)[C@@H](C)CN([C@H](C)CO)C(=O)c2cc(NS(=O)(=O)c3ccc(Cl)cc3)ccc2O1 | -17.9% (inactive)
62 | C[C@@H]1CN([C@@H](C)CO)C(=O)c2cc(Br)cnc2O[C@H]1CN(C)Cc1ccc(-c2ccccc2)cc1 | -13.1% (inactive)
63 | Clc1ccccc1CSc1nnc(-c2ccco2)c(-c2ccco2)n1 | 49.6% (active)
64 | C=C(C)CNC(=S)N/N=C/c1ccccc1OCC(=O)O | 4.14% (inactive)
65 | CC(=O)Nc1ccc(S(=O)(=O)N2CCCC2C(=O)O)cc1 (stereo not given) | 2% (inactive)
66 | O=C(N/N=C/c1ccc(O)c(O)c1)C1c2ccccc2Oc2ccccc21 | 68.8% (active)
67 | O=C1OCCC1=COCCCCOC=C1CCOC1=O | -3.04% (inactive)
68 | Cc1cc(C)nc(N/N=C/c2c(CO)cnc(C)c2O)n1 | 4.05% (inactive)
69 | O[C@H]1C[C@H](c2ccc(Cl)cc2)N(Cc2cccs2)C[C@@H]1n1cc(C2CC2)nn1 | -46% (inactive)

Row | SMILES | inhibition
70 | CC(=O)N1CCN(c2ccc(NCc3ccc(C(C)C)cc3)cc2)CC1 | 59.2% (active)
71 | CC(=O)n1c(C=Nc2ccccc2)c(O)c2ccccc21 | -1.27% (inactive)
72 | C[C@H](CO)N1C[C@H](C)[C@@H](CN(C)C(=O)c2cccc(F)c2)Oc2cc(-c3cncnc3)ccc2S1(=O)=O | 2.58% (inactive)
73 | CCN(CC)c1ccc(/C=N/Nc2nc(C)cc(C)n2)c(O)c1 | 63.8% (active)
74 | C[C@H]1CN([C@@H](C)CO)S(=O)(=O)c2ccc(-c3cccc(F)c3)cc2O[C@@H]1CN(C)C | 0.65% (inactive)
75 | Cc1ccc(NC(=O)COc2ccc(/C=N\NC(=O)c3cccnc3)cc2)cc1C | -7.41% (inactive)
76 | CCCn1c(N)c(C(=O)CSc2nnc(Cc3cccs3)n2C2CC2)c(=O)[nH]c1=O | 3% (inactive)
77 | COc1ccc(NS(=O)(=O)c2cc(NC(=O)COc3ccccc3F)ccc2OC)cc1 | -13.3% (inactive)
78 | COc1cc(OC)c(C(=O)Nc2ccc(N(C)C)cc2)cc1OC | 5.76% (inactive)
79 | COC(=O)c1ccccc1N=NNc1ccc([N+](=O)[O-])cc1 | 3.36% (inactive)
80 | C[C@H]1CN([C@@H](C)CO)C(=O)CCCn2cc(nn2)CO[C@@H]1CN(C)S(=O)(=O)c1cccs1 | 4.51% (inactive)
81 | O=C(NCCN1CCOCC1)c1ccc2c(c1)N(Cc1cccc(Cl)c1)C(=O)c1ccccc1S2(=O)=O | -8.45% (inactive)
82 | O=C(NCCc1cccc(F)c1)C1CC(O)CN1C(=O)Nc1ccccc1 (stereo not given) | 0.16% (inactive)
83 | COc1ccc(CN2C(=O)C(CC(=O)NC3CCCCC3)CC(C(=O)N3CCOCC3)=C2C)cc1 (stereo not given) | 9.07% (inactive)
84 | Cc1cccc(N2CCN(C(=O)c3ccccc3NC(=O)C3CCCCC3C(=O)O)CC2)c1 (stereo not given) | 2.87% (inactive)
85 | O=C(Nc1ccc(OC(F)(F)F)cc1)c1ccc2c(c1)no[n+]2[O-] | 42.3% (active)
86 | O=C(Nc1nnc(SCc2ccccc2Cl)s1)c1cccc([N+](=O)[O-])c1 | -3.08% (inactive)
87 | C[C@H]1CN([C@@H](C)CO)S(=O)(=O)c2ccc(Br)cc2O[C@H]1CN(C)C(=O)c1cnccn1 | 10.3% (inactive)
88 | CCc1nnc(SCc2cccc(F)c2)nc1CC | -3.55% (inactive)
89 | O=C(N/N=C/c1cccnc1)c1cc2ccccc2cc1O | 41% (active)
90 | O=C(OCc1cn([C@H]2C[C@H](c3ccccc3)N(C(=O)c3cccs3)C[C@@H]2O)nn1)c1ccccc1 | -11.7% (inactive)
